Assay outcomes as filed in PubChem BioAssay.
RORg inh – blocks mouse ROR gamma transcriptional activity | AID 2551 | Potency, µM (highest dose often 53.6 µM), hits mostly inhibitors | hit rate 5.4% among 310,000 | Drosophila S2 Gal4-RORgamma UAS-luciferase reporter, 20 h; note: nearly all actives have a fitted effect of over 60% in size
Target sequence (P51450 whole entry, looked up, the tested form may be a part): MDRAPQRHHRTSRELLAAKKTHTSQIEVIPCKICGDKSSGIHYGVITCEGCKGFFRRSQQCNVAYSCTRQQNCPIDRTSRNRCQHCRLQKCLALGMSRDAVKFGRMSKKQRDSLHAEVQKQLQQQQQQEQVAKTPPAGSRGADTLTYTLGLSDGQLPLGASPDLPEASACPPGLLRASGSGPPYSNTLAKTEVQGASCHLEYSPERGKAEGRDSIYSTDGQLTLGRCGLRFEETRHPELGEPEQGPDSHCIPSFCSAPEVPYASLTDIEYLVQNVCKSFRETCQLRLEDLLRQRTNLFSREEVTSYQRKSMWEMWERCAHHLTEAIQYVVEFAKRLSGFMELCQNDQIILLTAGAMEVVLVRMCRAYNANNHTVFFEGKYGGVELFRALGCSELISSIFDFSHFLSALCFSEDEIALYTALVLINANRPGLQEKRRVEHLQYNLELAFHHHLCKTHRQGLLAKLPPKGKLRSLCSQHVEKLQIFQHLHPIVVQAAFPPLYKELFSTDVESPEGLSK
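Compounds are pin-transferred onto Drosophila Schneider cells expressing a copper-inducible Gal4–ROR gamma transactivation domain fusion. After 1 hr, copper sulfate is added to 700 uM final; luciferase is read 20 hr later.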
Gal4-VP16 FLuc – Gal4-VP16 reporter inhibition counter-screen. hit rate 3.5% among 310,000. Potency, µM (highest dose often 53.6 µM), most hits filed as inhibitors. Drosophila S2 Gal4-VP16 UAS-luciferase, luminescence, 20 h;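 note: Gal4-VP16 expression switched on by copper sulfate through the metallothionein promoter; nearly all actives have a fitted effect of over 50% in size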
TSHR antag – blocks TSH signaling through the human TSH receptor | P16473 | TSHR-expressing cells, TSH-stimulated cAMP HTRF, 2 h; hits give low values | activity change, negative = inhibition, % at 11.5 µM | hit rate 0.2% among 330,000;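 active = activity change below a set negative limit, meaning inhibition stronger than a set level, cut at about -70% in these data; inconclusive = activity change between two set negative limits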
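TSHR-expressing cells, 200/well, pre-treated with compound, then stimulated with EC80 TSH (4nM final) for 2 hours at 37 deg C. cAMP measured by competitive HTRF: anti-cAMP cryptate antibody in lysis buffer plus cAMP-d2, read after 30 minutes at room temperature.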
ELG1 DNA repair – blocks ELG1-dependent DNA repair in HEK293T cells | AID 504467 | Potency, µM (highest dose often 46.1 µM), usual class: inhibitors | HEK293T ELG1-luciferase reporter, luminescence, 16 h; DNA damage induced by 5-fluorouridine | hit rate 2.3% among 330,000; note: nearly all actives have a fitted effect of over 55% in size
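Overnight (16 hr) co-exposure of 2,000 cells/well to 5-fluorouridine and compound at 37 °C preceded detection. Luciferase was quantified via ONE-Glo luminescence; loss of signal denotes inhibition.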
Coupling enz – coupling enzyme interference in Giardia aldolase counter-screen | hit rate 0.67% among 290,000 | coupling enzyme system counterscreen, AmpLite Red fluorescence | AID 2472 | activity change, negative = inhibition, % at 58.2 µM, hits read low; in the data active = activity change below about -30%
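Activity here indicates interference with the coupling reaction, not aldolase inhibition. Compounds at 57.5 uM final met coupling enzymes for 10 min at RT; substrate and AmpLite Red detection followed, with a 525/598 nm fluorescence read after 20 min.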
Each line names hits and unclear results; the compound was inactive in the other large screens; ! = not confirmed by another sample. In the library only some 8% were active in any assay of this set; here they are far more common. Unless noted, calls come from the whole dose curve; as a rule, active = well fitted curve in the direction sought with a large enough effect; inconclusive = small, poorly fitted or top-dose-only effect, or another doubt; inactive = no such curve, though single readings can be large; an effect the other way counts as inactive or inconclusive.

Cc1cc(C)nc(N/N=C/c2ccccc2OCc2ccccc2)n1	RORg inh 8.9µM, Gal4-VP16 FLuc inconclusive, ELG1 DNA repair inconclusive
O=C(/C(=N/N=C/c1ccc(O)c(O)c1O)c1ccccc1)c1ccccc1	RORg inh inconclusive, Gal4-VP16 FLuc 10µM, Coupling enz -40
COc1ccc2oc(=Nc3ccc(C(=O)O)cc3)c(C(=O)NCc3ccco3)cc2c1	none
CS(=O)(=O)c1cccc(-c2csc(N3CCC(C(N)=O)CC3)n2)c1	ELG1 DNA repair inconclusive (no result: RORg inh, Gal4-VP16 FLuc, Coupling enz)
O=S(=O)(NCc1ccccn1)c1ccc(Cl)c(C(F)(F)F)c1	RORg inh 7.1µM, Gal4-VP16 FLuc inconclusive
CNc1nc(N)c([N+](=O)[O-])c(Nc2ccccc2OC)n1	ELG1 DNA repair inconclusive
Cc1cccc(NC(=S)NCC(C)CSc2ccc(Cl)cc2)c1 (stereo not given)	RORg inh 3.16µM, Gal4-VP16 FLuc 5.62µM, ELG1 DNA repair inconclusive
CC1CCC2(CC1)NC(=O)N(CC(=O)Nc1ccc(F)cc1)C2=O (stereo not given)	none (no result: RORg inh, Gal4-VP16 FLuc, Coupling enz)
C[c-]1[c-](C)[c-](C)[c-](C)[c-]1C.[Fe].c1cc2nccc(N3CCCC3)[c-]2c1 (stereo not given)	ELG1 DNA repair inconclusive, Coupling enz -32.9!
CS(=O)(=O)c1cccc(C(=O)Nc2cccc(S(=O)(=O)N3CCCC3)c2)c1	none (no result: RORg inh, Gal4-VP16 FLuc, Coupling enz)
Cc1cccc(/C=C2\CCC(=C3SCCCS3)C2=O)c1	RORg inh 0.28µM, Gal4-VP16 FLuc 3.5µM, ELG1 DNA repair inconclusive
CC1CCCN(C(=O)c2ccc(NC(=O)CC3SC(N4CCCC4)=NC3=O)cc2)C1 (stereo not given)	none (no result: RORg inh, Gal4-VP16 FLuc, Coupling enz)
Cc1c(O)nc(SCC(=O)Nc2nccs2)n(-c2ccccc2F)c1=O	none (no result: Coupling enz)
CC(=O)NC(CC(=O)Nc1ccc2c(c1)OCCO2)c1ccccc1 (stereo not given)	ELG1 DNA repair inconclusive
Cc1cc(C)n2nc(C(=O)N/N=C/c3ccccc3Cl)nc2n1	none
O=C(N/N=C/c1ccc(Sc2nc3ccccc3[nH]2)o1)c1ccncc1	none
COc1cccc(/C=N/N=C(\N)c2nonc2N)c1O	RORg inh 0.1µM, Gal4-VP16 FLuc 0.631µM, ELG1 DNA repair inconclusive
c1ccc(N2CCN(Cc3ccnc4ccccc34)CC2)cc1	ELG1 DNA repair inconclusive (no result: Gal4-VP16 FLuc)
COc1ccc(C2=CC(c3ccc(OC)c(OC)c3)NC(=S)N2)cc1 (stereo not given)	RORg inh inconclusive
O=[N+]([O-])c1ccc(Cl)c(/C=N/N2CCN(Cc3ccc(Cl)cc3)CC2)c1	none
COc1ccc(CCNc2ccc(C(=O)O)cc2[N+](=O)[O-])cc1OC	none
Cc1ccc(NC(=O)CSc2ccccc2NC(=O)c2ccccc2Cl)cc1Cl	RORg inh inconclusive, ELG1 DNA repair 23µM
Cc1ccc(C(=O)N2CCC3(CC2)NCCc2[nH]cnc23)cc1C	none (no result: Coupling enz)
CN(CC(=O)Nc1cccc(F)c1)CC(=O)N(C)CC(=O)Nc1ccccc1Br	none (no result: RORg inh, Gal4-VP16 FLuc, Coupling enz)
COc1cccc(Cn2c(=O)c(-c3cn(C)c4ccccc34)nc3cncnc32)c1	none (no result: TSHR antag, ELG1 DNA repair)
CC(=O)N1CCN(C(=O)c2ccc(S(=O)(=O)Nc3ccccc3F)cc2)CC1	none (no result: RORg inh, Gal4-VP16 FLuc, Coupling enz)
COC(=O)CSCC(=O)Nc1nnc(-c2cccc(C)c2)s1	RORg inh 12.6µM
COc1ccc(C(=O)NCC(=O)c2ccccc2)cc1	RORg inh 10µM, ELG1 DNA repair inconclusive
CC1CCN(C(=O)CCNS(=O)(=O)c2ccc3c(c2)c(=O)n(C)c(=O)n3C)CC1	none
CCCNC(=S)NNC(=O)c1cc(C2CC2)nc2ccccc12	RORg inh 11µM, Gal4-VP16 FLuc 10µM
C[C@@H]1CC[C@]2(C(=O)O)CC[C@]3(C)C(=CCC4[C@@]5(C)C[C@@H](O)[C@H](O)[C@@](C)(CO)C5CC[C@]43C)C2[C@H]1C (stereo not given in full)	Gal4-VP16 FLuc 18µM (no result: TSHR antag, ELG1 DNA repair)
COc1cc(C(=O)N[C@H](C(=O)NC2CCCc3ccccc32)C(C)C)cc(OC)c1OC (stereo not given in full)	ELG1 DNA repair 20.6µM (no result: RORg inh, Gal4-VP16 FLuc, Coupling enz)
c1cncc(-c2nnc3sc(C4CCCCC4)nn23)c1	none
Cc1cc(C)nc(Nc2nc(-c3ccccc3)cs2)n1	RORg inh 4.5µM, Gal4-VP16 FLuc inconclusive, ELG1 DNA repair inconclusive
Clc1ccc(-c2noc(CN3CCCC3)n2)cc1	ELG1 DNA repair inconclusive (no result: Gal4-VP16 FLuc)
CC1C/C(=C/c2ccco2)C(=O)/C(=C/c2ccco2)C1 (stereo not given)	none
O=C(CSc1nnc(CNC(=O)c2ccco2)o1)Nc1nc2ccccc2s1	RORg inh 2.51µM, Gal4-VP16 FLuc 10µM, ELG1 DNA repair inconclusive
COc1ccc(C2C=C3CNS(=O)(=O)C3CC2OC(=O)c2ccc(C(F)(F)F)cc2)cc1 (stereo not given)	RORg inh inconclusive, Gal4-VP16 FLuc inconclusive (no result: TSHR antag, ELG1 DNA repair)
Clc1ccc(-c2nnnn2-c2ccc(Cl)cc2)cc1	none
On1c2c(c3c4nonc4ccc31)CCCC2	RORg inh inconclusive, Gal4-VP16 FLuc 22µM, ELG1 DNA repair 13µM, Coupling enz -60
Cc1csc(NC(=O)c2cc([N+](=O)[O-])cc([N+](=O)[O-])c2)n1	RORg inh inconclusive, Gal4-VP16 FLuc 2µM
Cc1cc(=O)[nH]c(SCC(=O)c2ccc(C(C)C)cc2)n1	RORg inh 1.1µM, Gal4-VP16 FLuc inconclusive, ELG1 DNA repair inconclusive
COc1ccc(CNC(=S)Nc2ccccc2)cc1	RORg inh 7.08µM, Gal4-VP16 FLuc 10µM
Cn1c(=O)oc2cc(S(=O)(=O)Nc3ccc(F)cc3)ccc21	none
FC(F)Oc1ccc(/C=N/NC(=S)Nc2cc(C(F)(F)F)ccc2Cl)cc1	RORg inh 1.26µM, Gal4-VP16 FLuc 5.62µM
c1ccc(-n2nnnc2Oc2cccc3cccnc23)cc1	RORg inh 7.1µM, Gal4-VP16 FLuc 4.5µM
COC(C(=O)Nc1ccc(F)cc1)c1ccccc1 (stereo not given)	none
CCNC(=S)/N=C(/Nc1ccc(OC)cc1)Nc1nc(C)cc(C)n1	RORg inh 1.78µM, Gal4-VP16 FLuc inconclusive
CCS(=O)(=O)N1Cc2ccccc2CC1C(=O)Nc1nc2ccccc2s1 (stereo not given)	RORg inh 3.5µM, Gal4-VP16 FLuc 4.5µM, ELG1 DNA repair inconclusive
Cc1ccccc1OCC(=O)NNC(=O)c1ccoc1C	none (no result: RORg inh, Gal4-VP16 FLuc, Coupling enz)
COc1ccc(CCNc2cc(N3CCN(C(=O)c4ccccc4F)CC3)ccc2[N+](=O)[O-])cc1OC	Gal4-VP16 FLuc 10µM, ELG1 DNA repair 4.1µM
CO[C@@H]1/C=C\CC(=O)N[C@@H](C)C(=O)OC[C@@H](OC)[C@H](C)/C=C\CC(=O)OC[C@H]1C	none (no result: TSHR antag, ELG1 DNA repair)
COc1cc(NC(=O)C2=C(N3CCOCC3)/C(=C\c3ccc(N(C)C)cc3)CCC2)cc(OC)c1OC	RORg inh inconclusive, ELG1 DNA repair inconclusive
CCOc1cc(/C=N/NC(=O)Cc2ccc(C(F)(F)F)cc2[N+](=O)[O-])ccc1O	none
COc1ccc(NS(=O)(=O)c2cccc(NC(=O)c3cnccn3)c2)cc1Br	Gal4-VP16 FLuc inconclusive, ELG1 DNA repair 18.3µM
CCN(Cc1ccccc1)S(=O)(=O)c1ccc(C(=O)Nc2nnc(-c3ccccc3OC)o2)cc1	RORg inh 0.2µM, Gal4-VP16 FLuc 0.35µM, ELG1 DNA repair inconclusive
Cc1nc2ccn(Cc3ccccc3)c(=O)c2cc1C(=O)N1CCN(c2ccccc2)CC1	ELG1 DNA repair 8.2µM
Cc1cc(C(=O)N/N=C/C(Cl)=C/c2ccccc2)c(C)o1	Gal4-VP16 FLuc 13µM
C[C@]12C=CC(=O)C=C1CC[C@@H]1C2[C@@H](O)C[C@@]2(C)C1CC[C@]2(O)C(=O)COC(=O)CCC(=O)O (stereo not given in full)	none
COC(=O)CSc1nnc(-c2sc3cc(OC)ccc3c2Cl)n1C	RORg inh 11µM
COc1cccc(/C=C/C(=O)Nc2cccc(C(C)=O)c2)c1OC	RORg inh 1.41µM, Gal4-VP16 FLuc inconclusive, ELG1 DNA repair inconclusive
